# Only some compounds are listed: those with a hit (about 4.1% of all), similar ones and a draw of the others.
# AmpC no deterg – blocks E. coli AmpC beta-lactamase in detergent-free assay | AID 485341 | P00811 | AmpC nitrocefin hydrolysis, absorbance 480 nm, 0.0001% Triton | actives 0.52% (n = 330,000) | Potency, µM (highest dose often 57.1 µM), without a hit: top-dose activity change, negative = inhibition, hits mostly inhibitors;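 note: plate controls were no compound for no effect and no enzyme for full effect; nearly all actives have a fitted effect of over 20% in size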
# Target sequence (P00811 whole entry, looked up): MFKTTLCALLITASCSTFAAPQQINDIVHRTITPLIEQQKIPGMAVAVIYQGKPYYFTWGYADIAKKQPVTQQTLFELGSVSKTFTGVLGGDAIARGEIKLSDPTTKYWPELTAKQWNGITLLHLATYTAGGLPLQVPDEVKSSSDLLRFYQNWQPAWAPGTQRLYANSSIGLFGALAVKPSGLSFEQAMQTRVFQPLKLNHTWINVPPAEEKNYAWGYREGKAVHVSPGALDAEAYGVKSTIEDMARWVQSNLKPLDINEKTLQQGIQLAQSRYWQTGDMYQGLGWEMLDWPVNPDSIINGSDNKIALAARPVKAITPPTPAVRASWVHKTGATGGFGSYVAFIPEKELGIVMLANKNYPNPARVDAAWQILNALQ
#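 AmpC (5.3 nM in the dispensed reagent) in 20 mM phosphate pH 7.0 with 0.01% (detergent screen) or 0.0001% Triton X-100 was preincubated with compounds for 15 min at room temperature. Nitrocefin was then added from an 800 uM solution, and hydrolysis was followed at 480 nm.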
# FMDV antiviral – blocks foot and mouth disease virus. FMDV antiviral cell-based qHTS. actives 1.2% (n = 410,000). AID 1159524. Potency, µM (doses to about 57.9 µM), without a hit: at the top dose activity change, negative = inhibition, actives largely listed as inhibitors; calls by dose curve; tested in HEK293T cells; note: read-out not given here; nearly all actives have a fitted effect of over 45% in size
# AMA1-RON2 inh – inhibitors of Plasmodium falciparum AMA1-RON2 interaction; AlphaScreen AMA1-biotinylated RON2 peptide binding; Potency, µM (top dose mostly 58.2 µM), inactives show at the highest dose activity change, negative = inhibition, most hits filed as inhibitors; actives 0.2% (n = 360,000);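 note: 0% = vehicle wells and -100% = peptide control; nearly all actives have a fitted effect of over 45% in size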
#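 AMA1 (3D7) with his tag at 25 nM final met compounds first, then biotinylated RON2 peptide at 25 nM; detection used donor plus acceptor beads, 10 µg/mL apiece, read by AlphaScreen after 30 min at room temperature.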
# Sm TGR inh – inhibitors of Schistosoma mansoni thioredoxin glutathione reductase | Q962Y6 | purified TGR, DTNB reduction, TNB absorbance 405 nm | Potency, µM (series often up to 114 µM), inactives show top-dose activity change, negative = inhibition, usual class: inhibitors | actives 3% (n = 360,000); note: nearly all actives have a fitted effect of over 60% in size
#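 TGR 20 nM + NADPH 100 uM (dispensed conc.), cpd preinc 15 min RT; start with NADPH (500 uM addition) then DTNB (15 mM addition). Kinetic TNB absorbance, 405 nm filter. Four-parameter Hill fit across titration.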
# AmpC detergent – AmpC beta-lactamase inhibition with detergent present; actives 0.041% (n = 370,000); Potency, µM (top dose mostly 114 µM), without a hit: at the top dose activity change, negative = inhibition, most hits filed as inhibitors; AmpC hydrolysis of nitrocefin, absorbance 480 nm, 0.01% Triton;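 note: 0% = no-compound wells and -100% = no-enzyme wells; nearly all actives have a fitted effect of over 25% in size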
#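 AmpC (5.3 nM in the dispensed reagent) in 20 mM phosphate pH 7.0 with 0.01% (detergent screen) or 0.0001% Triton X-100 was preincubated with compounds for 15 min at room temperature. Nitrocefin was then added from an 800 uM solution, and hydrolysis was followed at 480 nm.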
# Numbers without * were called inactive; u = inconclusive; x = no result given; [ ] = dose if it differs, or a comment. Unless noted, calls come from the whole dose curve; as a rule, active = well fitted curve in the direction sought with a large enough effect; inconclusive = small, poorly fitted or top-dose-only effect, or another doubt; inactive = no such curve, though single readings can be large; an effect the other way counts as inactive or inconclusive. Unless noted, % is set by controls: 0 for no effect and ±100 for the full control effect; potency is the fitted concentration of half-maximal effect.
SMILES,AmpC no deterg,FMDV antiviral,AMA1-RON2 inh,Sm TGR inh,AmpC detergent
Cc1ccc2nc(SCC(=O)NCC3Cc4cc(-c5ncccc5C)ccc4O3)[nH]c2c1 (centres undefined),x,-28%,x,x,x
CC1CCN(C(=O)COC(=O)/C=C/c2ccc(Br)o2)CC1,2%,1%,-7%,8.9µM*,5%
C=C1C(=O)c2sccc2C(c2ccc(OC)c(OC)c2)C1COC(C)=O (centres undefined),x,13µM*,10%,x,x
Cc1ccc2cc3c(NC(=O)c4ccco4)nn(C)c3nc2c1,130%,-17%,6%,50µM*,0%
COc1ccccc1CNC(=O)CCS(=O)(=O)c1ccc2c(c1)CC(C)N2C(=O)C1CC1 (centres undefined),27%,-4%,-1%,-6%,3%
O=C(NNc1ccccc1Br)C(O)(c1cccc(C(F)(F)F)c1)c1cccc(C(F)(F)F)c1,-20%,35µM*,-9%[2.32 µM],5%,-9%
CCOC(=O)c1cnc(SCC(=O)Nc2cc(OC)ccc2OC)nc1N,-14%,14µM*,-15%,0%,-14%
CC(CCc1ccccc1)NC(=O)COC(=O)c1ccc(S(C)(=O)=O)c([N+](=O)[O-])c1 (centres undefined),13%,u,-5%,1.8µM*,0%
CCOc1ccc(NC(=O)CSc2nc3c([nH]c4ccccc43)c(=O)n2-c2cc(C)cc(C)c2)cc1,x,u,x,-22%,6%
COc1ccc(OCCSc2nnc(CCNC(=O)c3ccc(Cl)c(Cl)c3)n2C)cc1,62%,u,1%,1%,-11%
CC(=O)Nc1ccc2nc3c(=O)n(C)c(=O)n(C)c3nc2c1C,x,-6%,x,-3%,15%
Cc1ccc(/C=C/C(=O)OCC(=O)NC(C)c2ccccc2)o1 (centres undefined),-17%,-3%,2%,35µM*,-5%
COc1ccccc1C(=O)COC(=O)CCNS(=O)(=O)c1ccc(C)c(C)c1,-11%,17%,16%,-12%,-2%
CCOc1ccccc1NC(=O)c1c(NC(=O)c2ccccc2C)sc2c1CCC(C)C2 (centres undefined),x,18%,x,6%,11%
O=c1cc(O)n(-c2ccccc2)c(=S)[nH]1,-18%,-14%,22%,2µM*,u
N#CCC(=O)Nc1ccc(C(=O)OC(C(=O)Nc2cc(C(F)(F)F)ccc2Cl)c2ccccc2)cc1 (centres undefined),7.1µM*,u,-7%,0%,0%
COC(=O)c1ccccc1NC(=O)C1=C(C)C(=O)OC12CCC(C)CC2 (centres undefined),x,-10%,x,2%,-2%
COc1cccc(Oc2nc3c(c(=O)n(Cc4ccccc4F)c(=O)n3C)n2C)c1,x,-10%,x,7%,23%
COc1cc2c(cc1NCc1ccc3c(c1)OCO3)oc1ccccc12,-24%,46%,32µM*,-9%,-13%
CCCCCOC(=O)CSc1ncnc2c1sc1nc(N3CCOCC3)c3c(c12)CCCC3,x,10%,x,-1%,25%
CN(C)/C=C/C(=O)c1ccc(N2CCN(c3ncc(C(F)(F)F)cc3Cl)CC2)cc1,1%,25µM*,-8%,-28%,-7%
C=CCOc1ccc(C2/C(=C(/O)c3ccc4c(c3)CC(C)O4)C(=O)C(=O)N2CCCN2CCOCC2)cc1 (centres undefined),36%,u,0%,0%,-15%
O=C(C1CCN(C2CC(=O)N(c3ccc(F)cc3)C2=O)CC1)N1CCOCC1 (centres undefined),-15%,-13%,-2%,u,-2%
O=C(Nc1ccccc1)c1cc(C2CCCN(C(=O)c3ccccc3)C2)on1 (centres undefined),x,39%,-12%,x,x
O=c1oc2ccccc2c(N2CCCC2)c1CN1CCCC1,-45%,x,17%,35µM*,-3%
SMILES,AmpC no deterg,FMDV antiviral,AMA1-RON2 inh,Sm TGR inh,AmpC detergent
Cc1cc(C)nc(/N=C(\N)N2CCCCC2)n1,-13%,-21%,10%,45µM*,3%
CC(=O)c1c2c3c(c(Br)ccc3n(C)c1=O)C(=O)c1ccccc1-2,89%,-13%,-1%,-32%,1%
CCOC(=O)c1cc(C)sc1/N=C/C1C(=O)NC(=S)NC1=O,-30%,-19%,-23%,4.5µM*,0%
CC(C)C(=O)Nc1ccccc1N1CCN(S(C)(=O)=O)CC1,0.28µM*,3%,u,1%,1%
CCOc1ccc(CCNC(=O)c2ccc(C)c(S(=O)(=O)N3CCOCC3)c2)cc1OCC,x,22µM*,-4%[11.6 µM],x,x
CC(Cc1cccc(C(F)(F)F)c1)NCCCc1ccccc1 (centres undefined),x,20µM*,x,x,x
COc1ccc(C(=O)NNC2=CC(=O)CC(C)(C)C2)cc1,-39%,-9%,13%,u,0%
CNc1c(NC(=O)c2cc(OC)cc(OC)c2)c(=O)oc2ccccc12,x,-20%,x,16%,12%
COc1cc(OC)c(NC(=O)c2cn(C)c(=O)c3cc(OC)c(OC)cc23)cc1Cl,x,6%,x,-11%,-3%
CCN1CCN(C(=O)c2cnn(-c3ccc(F)cc3F)c2C2CCN(C(=O)OC(C)(C)C)CC2)CC1,x,-7%,x,-4%,2%
O=C(CC(SCc1ccco1)c1ccc(O)cc1)c1cccs1 (centres undefined),-43%,-3%,-5%,28µM*,-8%
CC(C)CCNC(=O)c1cc(Sc2ccc(F)cc2F)nc2ccccc12,x,-12%,x,1%,2%
COc1cccc(S(=O)(=O)Nc2ccc(C(=O)NCc3ccco3)cc2)c1,-26%,28%,-7%,-22%,4%
Cc1cc2nc(-c3ccc(SCC(=O)N4CCOCC4)nc3)[nH]c2cc1C,42%,-18%,-9%,-1%,3%
CCN(CC)CCCNC(=O)c1ccc2c(c1)NC(=O)C(CS(=O)(=O)Cc1cccc(Br)c1)N2 (centres undefined),x,18%,x,-16%,-1%
CN(C)CCNC(=O)c1ccc(Cn2c(=O)c3cccn3c3cccnc32)cc1,x,-12%,x,-13%,-6%
Cc1ccc(NC(=S)NC(=O)C2CCC2)cc1C,-27%,36%,19%,u,u
Cc1cccc(NC(=O)c2ccc(N(Cc3ccccc3)S(C)(=O)=O)cc2)c1,x,22µM*,x,-8%,3%
O=C(NNc1ccccc1[N+](=O)[O-])Nc1ccc(Cl)c(Cl)c1,25µM*,-14%,-8%,-7%,-15%
COc1ccc(Nc2nc(CC(C)=O)ns2)cc1OC,-9%,19%,4%,13µM*,u
Cc1ccc(/C=c2\sc3n(c2=O)CN(c2cccc(Br)c2)CN=3)o1,-31%,-6%,-9%,25µM*,-4%
COc1cc(OC)c(Nc2c3c(nc4nc(-c5cccs5)nn24)CCCC3)cc1Cl,x,u,x,-32%,4%
Cc1ccc(N(CC(C)C)S(=O)(=O)c2nnc(NC(=O)c3cccs3)s2)cc1,x,-11%,x,1%,2%
O=C1CC(Nc2ccccc2)C(=O)N1c1ccc(N2CCOCC2)cc1 (centres undefined),2%,21%,-16%,-33%,-6%
CCOC(=O)C#CC(CCc1ccccc1)OS(N)(=O)=O (centres undefined),-18%,u,-9%,11µM*,-11%
CCSc1oc(-c2ccco2)nc1S(=O)(=O)c1ccc(F)cc1,-60%,7%,1%,14µM*,-6%

# Screening results as filed in PubChem.
